From PubChem BioAssay
These entries were drawn from the full list.
ATXN viability: cell viability loss in ATXN counter-screen; Potency, µM (titrated, usually from 56.7 µM), hits mostly cytotoxic; 400,000 compounds, 0.49% hits; S2 cells (HEK-293 line with an ATXN2-luciferase reporter) viability, CellTiter-Fluor protease fluorescence, 24 h; AID 651635; further: nearly all actives have a fitted effect of over 40% in size
ATXN2 expr inh: inhibitors of ATXN2 expression; HEK-293 ATXN2-luciferase reporter, luminescence, 24 h; Potency, µM (doses to about 57 µM), most hits filed as inhibitors; 360,000 compounds, 0.72% hits; further: nearly all actives have a fitted effect of over 55% in size
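ATXN2-luciferase reporter cells (luciferase flanked by upstream and downstream ATXN2 gene portions) were treated 24 h at 37 °C with compounds at up to 57 uM. SteadyGlo luminescence gave expression; GF-AFC fluorescence gave viability.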
TGFb inhibitor: inhibitors of TGF-b signaling | HepG2 CAGA-GFP TGF-b/SMAD3 reporter, GFP fluorescence, 18 h; TGF-beta stimulated, 500 pg/mL final | Potency, µM (top dose mostly 46.1 µM), usual class: inhibitors | 410,000 compounds, 1.2% hits; further: nearly all actives have a fitted effect of over 65% in size
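Using HEPG2 CAGA-GFP reporter cells at 1000 cells/well, we pinned test compounds, stimulated with recombinant TGF-beta (500 pg/mL final) and measured total well GFP after 18 h.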
HepG2 viability: counter-screen for TGF-b inhibitors: cytotoxicity in HepG2 cells. HepG2 CAGA-GFP viability, ATP luminescence, 18 h. Potency, µM (top dose mostly 46.1 µM), hits mostly cytotoxic. 410,000 compounds, 0.76% hits
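HepG2 CAGA-GFP cells (1000/well, DMEM with 1% FBS) received compound, then TGF-beta at 500 pg/mL final, and were incubated 18 hours at 37 degrees C. Viability was read by CellTiter-Glo luminescence. Media-only wells were set as complete cell-killing and DMSO as no toxicity.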
Nrf2 block: blocks Nrf2 signaling; A549 ARE-Fluc reporter, luciferase luminescence, 18-24 h; Potency, µM (top dose mostly 46 µM), actives largely listed as inhibitors; 360,000 compounds, 2.1% hits; AID 504444; further: nearly all actives have a fitted effect of over 60% in size
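Nrf2 activity is the BugLite luminescence, read 15 min after reagent at room temperature, following CellTiter-Fluor cytotoxicity readout (30 min, 37C). Compound titrations were applied for 18-24 h to 5000 A549 ARE_Fluc cells/well in 5% FBS OPTI-MEM.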
A549 viability: kills or reduces viability of A549 cells in Nrf2 counter-screen; Potency, µM (series often up to 46 µM), usual class: inhibitors; A549 ARE-Fluc cells, CellTiter-Fluor viability, 18-24 h; AID 504648; 390,000 compounds, 0.16% hits
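A549 ARE_Fluc cells in 5% FBS OPTI-MEM were exposed to compounds in concentration-response for 18-24 h at 37 deg C. Viability was read by CellTiter-Fluor fluorescence (Ex 405/Em 525) after 30 min, before the luciferase read.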
Calls only; - = inactive; ? = inconclusive; . = not tested or not shown; [ ] = dose if it differs, or a comment. The call rests on the fitted dose curve; in most records, active means well fitted curve in the direction sought with a large enough effect; inconclusive means small, poorly fitted or top-dose-only effect, or another doubt; inactive means no such curve, though single readings can be large; an effect the other way counts as inactive or inconclusive.

SMILES | ATXN viability | ATXN2 expr inh | TGFb inhibitor | HepG2 viability | Nrf2 block | A549 viability
CN1C(=O)c2ccccc2Sc2ccc(NC(=O)c3ccc(C(F)(F)F)cc3)cc21 | ? | ? | - | - | . | -
c1ccc(Cn2ccnc2)cc1 | - | - | - | - | - | -
O=C(Nc1ccc(F)c([N+](=O)[O-])c1)N1C[C@H]2C[C@@H](C1)c1cccc(=O)n1C2 | - | - | - | - | - | -
O=C(Cc1ccccc1)OCCN1CCCCC1 | - | - | ? | - | - | -
COc1ccc2nc(N3CCN(C(=O)CS(=O)(=O)c4ccc(C)cc4)CC3)sc2c1 | . | . | ? | - | . | -
O=C(O)CSCC(=O)N(Cc1ccccc1)c1nc(-c2ccccc2)c(-c2ccccc2)s1 | - | - | ? | - | ? | -
C[C@]12CCC3C(CC[C@H]4C[C@@H](O)CC[C@]34C)C1=CC[C@@H]2O (some centres not stated) | ? | . | - | - | . | .
Oc1c(C(Nc2cccnc2)c2ccccc2F)ccc2cccnc12 (configuration not stated) | . | . | ? | - | . | .
NCCCP(=O)(O)CCc1ccccc1 | - | - | - | - | - | -
CCC12C=CCN3CCC4(c5cc(Br)c(OC)cc5N(C)C4C(O)(C(=O)OC)C1OC(C)=O)C32 (configuration not stated) | ? | - | - | - | - | -
COc1ccc(NC(=O)N2CCC3(CC2)OCCO3)cc1 | - | - | - | - | - | -
COc1ccccc1-c1nn2c(=O)cc(CN3CCN(C(=O)Nc4ccc(C)cc4Cl)CC3)nc2s1 | ? | - | - | - | . | -
CCN(CC)P(=O)(Nc1ccc([N+](=O)[O-])cc1)c1c(C)nn(CCC#N)c1NC(=O)c1ccc(Cl)cc1Cl (configuration not stated) | - | - | ? | - | ? | -
COc1ccc(C(=O)CN2CCCCC2)cc1 | - | -[11.3 µM] | - | - | - | -
O=C(O)c1ccc2[nH]cc(CCCCN3CC=C(c4ccccc4)CC3)c2c1 | - | - | . | . | . | .
O=C(CCN1CCN(CCO)CC1)N1c2ccccc2Sc2ccc(C(F)(F)F)cc21 | - | - | - | - | - | -
c1ccc(CNC2CCCCCCC2)cc1 (tested in a mixture with another compound) | - | - | - | - | - | ?
CCC(=O)O[C@@H]1C=C2CCC3C(CCC4(C)C3CC[C@@H]4OC(=O)CC)C2CC1 (some centres not stated) | - | - | . | . | . | .
